# The campaign covered roughly 56,000 sequences. About 3,400 (6.1%) were called active. Rule as the data show it: active = GI50 up to about 1.1 µM and inactive = higher. Only a sample is shown. Measured potencies and affinities stand elsewhere.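 Results reflect a 48-hour exposure of cells in 96-well plates to compound at five concentrations. GI50: concentration for 50% inhibition of growth.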
# Test system: HOP-62
# Assay: NCI tumour cell line growth inhibition, 48 h
row,Substance,GI50 [µM]
1,"cis-Bis[[(trimethylsilyl)methyl]amino]tetrachloroplatinum(IV), CHEMBL2146191",20.6
2,"[Bis(aminomethyl)diethylsilane]tetrachloroplatinum(IV), CHEMBL2146203",1.7
3,"mu-(1,7-nanodiamine-N,N')bis-(cis-aminedichloroplatimum (II)), CHEMBL2146215",7.64
4,"CISPLATIN, CHEMBL11359",1.82
5,"[Bis(aminomethyl)dimethylsilane]tetrachloroplatinum(IV), CHEMBL2146190",6.61
6,"[Bis(aminomethyl)tetramethylenesilane]tetrachloropaltinum(IV), CHEMBL2146189",6.32
7,"[Bis(aminomethyl)dimethylsilane]dichloroplatinum (II), CHEMBL2146201",35.3
8,"[Bis(aminomethyl)tetramethylenesilane]dichloropaltinum(II), CHEMBL2146205",39.7
9,"[Bis(aminomethyl)ethylmethylsilane]tetrachloroplatinum(IV), CHEMBL2146192",4.91
10,"[Bis(aminomethyl)pentamethylenesilane]tetrachloropaltinum(IV), CHEMBL2146204",1.55
11,"[Bis(aminomethyl)pentamethylenesilane]dichloropaltinum(II), CHEMBL2146202",2.33

# From ChEMBL document CHEMBL1201862, “PubChem BioAssay data set” (2004)
